Assay [1] concerns the target Bile acid receptor (Homo sapiens) (UniProt Q96RI1). Briefly: qHTS assay for small molecule antagonists of farnesoid X receptor signaling (AID 588526). Further: on the % scale 0 is the no-effect control and ±100 the full control effect. In short, it runs like this: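 Antagonist mode: titrated compounds tested against chenodeoxycholic acid stimulation (normalized to 50 uM CDCA and DMSO) in GeneBLAzer HEK293T cells for 16 h. Beta-lactamase read by CCF4 fluorescence; IC50 from Hill fits.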

Assay [2] has the same target. Nature of the assay: qHTS assay for small molecule agonists of farnesoid X receptor signaling (AID 588527).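 Further: series mostly up to about 77 µM; 0% = vehicle basal and 100% = reference agonist.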 Conditions: HEK293T FXR-UAS-bla, beta-lactamase ratio, 16 h; stronger effect = higher value. The gist of the method:
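Agonist-mode beta-lactamase reporter in GeneBLAzer FXR-UAS-bla HEK293T cells, titration up to 92 uM, 16 h exposure at 37 C, CCF4 fluorescence. Response scaled to DMSO (0%) and 100 uM chenodeoxycholic acid (100%), then Hill-fitted for EC50 and efficacy.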
For orientation: Quantitative high-throughput screening tests each substance at several concentrations.

The target in assay [3] is Glucocorticoid receptor (Homo sapiens) (UniProt P04150). Nature of the assay: qHTS assay for small molecule agonists of glucocorticoid receptor signaling (AID 588532; active means well fitted curve in the direction sought with a large enough effect in the signal ratio, with a control signal flat; the % refers to the signal ratio;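 further: 100% = dexamethasone at 0.1 µM and 0% = DMSO only wells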). Conditions: HeLa MMTV-bla, beta-lactamase ratio, agonist, 18 h; stronger effect = higher value; percent of dexamethasone control, DMSO zero. In short, it runs like this:
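HeLa GRE-bla reporter cells; 18 h compound exposure at 37 C; 2 h CCF4 loading at room temperature; fluorescence at 460 and 530 nm; EC50 by Hill equation.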

In assay [4] the target is Peroxisome proliferator-activated receptor delta (Homo sapiens) (UniProt Q03181). Briefly: qHTS assay for small molecule agonists of peroxisome proliferator-activated receptor delta signaling (AID 588534).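 Further: 0% = DMSO basal wells and 100% = positive control agonist at 10 µM.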 The gist of the method: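 Reporter cells were plated and held 5 hrs at 37 C before compounds were added. After 18 hrs at 37 C, CCF4 dye was loaded for 2 hrs at RT and fluorescence measured.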

Assay [5] can be described thus: qHTS assay for small molecule antagonists of peroxisome proliferator-activated receptor delta signaling (AID 588535; active means well fitted inhibition curve with a large enough effect in the signal ratio, with a control signal flat, not every such curve was filed as active; the % refers to the signal ratio;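 on max response: cells co-treated with a PPAR-delta agonist as stimulator during compound exposure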). Conditions: HEK293T PPARd-UAS-bla, beta-lactamase FRET ratio, 18 h; 460 nm channel. In short, it runs like this:
(§1)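 Cells were seeded at 4000 per well in assay medium containing 2% charcoal/dextran FBS and held 5 hrs at 37 C. Compounds were then added for 18 hrs. CCF4 substrate was applied for 2 hrs at room temperature before fluorescence reading.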

Assay [6] has as its target Peroxisome proliferator-activated receptor delta (Homo sapiens) (UniProt Q03181). The description is as above. In short, it runs like this:
as §1

The target of assay [7] is Peroxisome proliferator-activated receptor gamma (Homo sapiens) (UniProt P37231). Nature of the assay: qHTS assay for small molecule agonists of peroxisome proliferator-activated receptor gamma signaling (AID 588536; active means well fitted curve in the direction sought with a large enough effect in the signal ratio, with a control signal flat, not every such curve was filed as active; the % refers to the signal ratio;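 further: 0% = DMSO basal wells and 100% = rosiglitazone at 2 µM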). In short, it runs like this: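 Ratiometric blue/green fluorescence (405 nm excitation; 460 and 530 nm emission) from CCF4-loaded HEK293 reporter cells serves as signal. Exposure to test compounds lasts 16 h at 37 C in medium containing 1% charcoal/dextran-treated serum.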

Assay [8] shares this target. Nature of the assay: qHTS assay for small molecule antagonists of peroxisome proliferator-activated receptor gamma signaling (AID 588537; active means well fitted inhibition curve with a large enough effect in the signal ratio, with a control signal flat, not every such curve was filed as active; the % refers to the signal ratio;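 further: reporter cells co-stimulated with 50 nM rosiglitazone agonist during compound treatment; % of control where 0% means no effect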). In short, it runs like this: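 Step one: plate 3000 HEK293 UAS-bla cells per well in medium with 1% stripped serum and hold 6-6.5 h at 37 C. Step two: add compound and 50 nM agonist for 16 h. Step three: CCF4 loading, fluorescence read.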

Assay [9] deals with Vitamin D3 receptor (Homo sapiens) (UniProt P11473). Briefly: qHTS assay for small molecule antagonists of vitamin D receptor signaling (AID 588541).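 Further: receptor activated by calcitriol during compound treatment; series mostly up to about 77 µM; on the % scale 0 is the no-effect control and ±100 the full control effect.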 In short, it runs like this: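 VDR-UAS-bla HEK293T cells in 2% charcoal-stripped FBS were stimulated with 1-alpha,25-dihydroxyvitamin D3 (3 nM final) plus compound for 16 h at 37 C. The beta-lactamase CCF4 readout was normalized to 50 nM agonist and DMSO, and Hill fits gave IC50.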

Assay [10] has the same target. Briefly: qHTS assay for small molecule agonists of vitamin D receptor signaling (AID 588543).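 Further: 0% = DMSO basal and 100% = reference agonist control.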 The gist of the method:
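VDR-UAS-bla HEK293T cells, 2000/well, 2% charcoal-stripped FBS; compound titration 16 h at 37 C; CCF4 beta-lactamase ratio read. Normalized to 50 nM 1-alpha,25-dihydroxyvitamin D3 (100%) and DMSO; Hill fit gives EC50, efficacy.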

The nature of assay [11]: qHTS assay for small molecule agonists of retinoid X receptor alpha signaling (AID 588544).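 On activation: 0% = DMSO basal wells and 100% = reference agonist.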 Conditions: HEK293T RXRa-UAS-bla, beta-lactamase reporter, 18 h; 530 nm emission.
For assay [12], the target named is Retinoic acid receptor RXR-alpha (Homo sapiens) (UniProt P19793). The description is as above.
Assay [13] has as its target Thyroid hormone receptor beta (Homo sapiens) (UniProt P10828). Nature of the assay: qHTS assay for small molecule agonists of thyroid hormone receptor beta signaling (AID 588545).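 Further: 0% = DMSO only and 100% = 10 nM T3.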 In short, it runs like this:
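Compounds were tested as agonists in TR-UAS-bla-GripTite HEK 293 cells. After 18 hrs at 37 C, CCF4 substrate was added and fluorescence read after 2 hrs at room temperature.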

Assay [14] is described as follows: qHTS assay for small molecule antagonists of retinoid X receptor alpha signaling (AID 588546).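 Further: cells stimulated with 9-cis-retinoic acid as agonist; on the % scale 0 is the no-effect control and ±100 the full control effect.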 As to conditions: HEK293T RXRa-UAS-bla, beta-lactamase ratio, antagonist mode; measured here: W530 green channel, cytotoxicity proxy. In short, it runs like this: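 Beta-lactamase reporter inhibition, read as CCF4 fluorescence ratio (ex 405, em 460/530 nm) after 2 h at RT. HEK293T UAS-bla cells, 2500/well, were stimulated with 9-cis-RA at 500 or 100 nM final alongside test compound for 18 h at 37 C.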

Each structure is given as a SMILES string. Several values for one entry are separate records, joined by “and”; a condition that tells them apart may be missing. Identical values can stand only once. Results filed as inconclusive are left out. Activity calls are given as the source filed them. Unless noted, the call rests on the fitted dose curve.

Chain of Peroxisome proliferator-activated receptor gamma (Homo sapiens) (P37231 whole entry, looked up): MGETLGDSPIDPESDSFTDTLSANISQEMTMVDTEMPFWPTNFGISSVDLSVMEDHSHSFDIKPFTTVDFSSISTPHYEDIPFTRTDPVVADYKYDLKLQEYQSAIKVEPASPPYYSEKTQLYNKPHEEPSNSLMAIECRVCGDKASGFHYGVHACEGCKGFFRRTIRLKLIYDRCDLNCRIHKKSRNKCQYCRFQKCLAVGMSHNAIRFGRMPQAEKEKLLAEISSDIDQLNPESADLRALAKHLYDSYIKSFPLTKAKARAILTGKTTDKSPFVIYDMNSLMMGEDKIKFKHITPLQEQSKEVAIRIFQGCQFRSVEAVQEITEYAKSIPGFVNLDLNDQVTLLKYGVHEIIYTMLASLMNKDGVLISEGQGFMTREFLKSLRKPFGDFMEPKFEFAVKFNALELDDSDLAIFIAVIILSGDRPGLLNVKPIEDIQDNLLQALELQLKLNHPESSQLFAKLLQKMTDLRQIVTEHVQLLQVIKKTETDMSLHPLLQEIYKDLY
Chain of Glucocorticoid receptor (Homo sapiens) (P04150 whole entry, looked up): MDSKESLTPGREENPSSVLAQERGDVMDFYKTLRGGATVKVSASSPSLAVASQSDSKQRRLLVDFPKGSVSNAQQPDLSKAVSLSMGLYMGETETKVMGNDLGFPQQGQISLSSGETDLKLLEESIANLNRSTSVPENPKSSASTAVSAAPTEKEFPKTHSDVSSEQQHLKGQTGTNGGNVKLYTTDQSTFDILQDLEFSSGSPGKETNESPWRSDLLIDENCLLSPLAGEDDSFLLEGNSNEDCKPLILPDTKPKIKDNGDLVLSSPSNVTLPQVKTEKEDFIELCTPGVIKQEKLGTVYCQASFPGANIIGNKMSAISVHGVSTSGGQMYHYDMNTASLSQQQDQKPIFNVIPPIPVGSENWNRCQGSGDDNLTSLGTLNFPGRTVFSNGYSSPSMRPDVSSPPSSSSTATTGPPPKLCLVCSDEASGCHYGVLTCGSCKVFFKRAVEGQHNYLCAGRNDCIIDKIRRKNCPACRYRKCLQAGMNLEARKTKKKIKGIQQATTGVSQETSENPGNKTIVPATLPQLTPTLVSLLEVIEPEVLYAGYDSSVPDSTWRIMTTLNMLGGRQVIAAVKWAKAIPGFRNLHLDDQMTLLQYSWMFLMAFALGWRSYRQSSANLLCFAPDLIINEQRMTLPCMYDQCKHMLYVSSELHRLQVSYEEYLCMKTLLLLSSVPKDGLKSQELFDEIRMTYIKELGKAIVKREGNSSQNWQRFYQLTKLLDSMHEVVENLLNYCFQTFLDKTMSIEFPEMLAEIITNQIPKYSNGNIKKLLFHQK
Chain of Vitamin D3 receptor (Homo sapiens) (P11473 whole entry, looked up): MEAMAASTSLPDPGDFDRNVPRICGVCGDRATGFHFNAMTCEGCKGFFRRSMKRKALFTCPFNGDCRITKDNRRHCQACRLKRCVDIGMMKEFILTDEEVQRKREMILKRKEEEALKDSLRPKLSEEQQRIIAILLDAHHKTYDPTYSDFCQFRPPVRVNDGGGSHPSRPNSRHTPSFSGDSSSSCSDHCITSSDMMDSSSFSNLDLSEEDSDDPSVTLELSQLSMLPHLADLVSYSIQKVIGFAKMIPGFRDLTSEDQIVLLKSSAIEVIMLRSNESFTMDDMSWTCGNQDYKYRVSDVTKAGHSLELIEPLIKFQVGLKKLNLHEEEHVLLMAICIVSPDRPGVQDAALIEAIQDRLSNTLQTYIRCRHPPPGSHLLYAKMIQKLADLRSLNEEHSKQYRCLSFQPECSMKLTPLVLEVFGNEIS
Chain of Thyroid hormone receptor beta (Homo sapiens) (P10828 whole entry, looked up): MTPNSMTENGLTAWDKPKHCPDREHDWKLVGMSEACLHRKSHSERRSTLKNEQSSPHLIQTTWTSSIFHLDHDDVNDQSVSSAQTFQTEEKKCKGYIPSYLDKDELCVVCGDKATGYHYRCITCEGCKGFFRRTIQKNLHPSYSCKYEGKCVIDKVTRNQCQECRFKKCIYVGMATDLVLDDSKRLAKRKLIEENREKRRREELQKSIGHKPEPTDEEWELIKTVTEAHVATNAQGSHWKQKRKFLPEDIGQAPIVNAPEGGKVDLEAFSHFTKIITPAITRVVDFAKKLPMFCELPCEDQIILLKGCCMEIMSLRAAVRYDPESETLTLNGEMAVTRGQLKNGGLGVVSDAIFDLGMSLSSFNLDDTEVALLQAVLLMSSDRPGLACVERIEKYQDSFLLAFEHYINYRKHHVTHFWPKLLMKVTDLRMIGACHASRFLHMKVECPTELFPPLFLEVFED
Chain of Peroxisome proliferator-activated receptor delta (Homo sapiens) (Q03181 whole entry, looked up): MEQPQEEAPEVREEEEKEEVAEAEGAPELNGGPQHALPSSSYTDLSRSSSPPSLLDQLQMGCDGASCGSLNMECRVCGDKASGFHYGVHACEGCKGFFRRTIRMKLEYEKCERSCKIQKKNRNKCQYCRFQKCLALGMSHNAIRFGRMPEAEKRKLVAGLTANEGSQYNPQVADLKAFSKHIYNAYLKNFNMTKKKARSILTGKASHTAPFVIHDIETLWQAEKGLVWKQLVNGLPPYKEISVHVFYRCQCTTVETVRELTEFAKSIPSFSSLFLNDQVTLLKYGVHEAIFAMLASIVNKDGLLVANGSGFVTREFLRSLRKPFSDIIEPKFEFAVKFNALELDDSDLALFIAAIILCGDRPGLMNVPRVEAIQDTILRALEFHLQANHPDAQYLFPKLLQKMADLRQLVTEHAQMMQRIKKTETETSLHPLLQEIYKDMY
Chain of Retinoic acid receptor RXR-alpha (Homo sapiens) (P19793 whole entry, looked up): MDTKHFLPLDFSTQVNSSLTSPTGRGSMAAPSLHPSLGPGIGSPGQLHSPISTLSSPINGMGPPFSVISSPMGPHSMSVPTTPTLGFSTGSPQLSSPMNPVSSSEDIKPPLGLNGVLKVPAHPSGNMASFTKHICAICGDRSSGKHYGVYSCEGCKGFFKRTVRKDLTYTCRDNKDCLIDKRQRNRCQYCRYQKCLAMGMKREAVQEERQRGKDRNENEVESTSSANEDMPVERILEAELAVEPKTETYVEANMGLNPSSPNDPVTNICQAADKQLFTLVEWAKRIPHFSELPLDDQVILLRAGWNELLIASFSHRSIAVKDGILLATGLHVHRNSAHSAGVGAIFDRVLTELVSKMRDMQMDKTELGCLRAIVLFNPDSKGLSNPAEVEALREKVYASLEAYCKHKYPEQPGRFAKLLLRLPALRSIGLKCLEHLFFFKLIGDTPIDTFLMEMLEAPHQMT
Chain of Bile acid receptor (Homo sapiens) (Q96RI1 whole entry, looked up): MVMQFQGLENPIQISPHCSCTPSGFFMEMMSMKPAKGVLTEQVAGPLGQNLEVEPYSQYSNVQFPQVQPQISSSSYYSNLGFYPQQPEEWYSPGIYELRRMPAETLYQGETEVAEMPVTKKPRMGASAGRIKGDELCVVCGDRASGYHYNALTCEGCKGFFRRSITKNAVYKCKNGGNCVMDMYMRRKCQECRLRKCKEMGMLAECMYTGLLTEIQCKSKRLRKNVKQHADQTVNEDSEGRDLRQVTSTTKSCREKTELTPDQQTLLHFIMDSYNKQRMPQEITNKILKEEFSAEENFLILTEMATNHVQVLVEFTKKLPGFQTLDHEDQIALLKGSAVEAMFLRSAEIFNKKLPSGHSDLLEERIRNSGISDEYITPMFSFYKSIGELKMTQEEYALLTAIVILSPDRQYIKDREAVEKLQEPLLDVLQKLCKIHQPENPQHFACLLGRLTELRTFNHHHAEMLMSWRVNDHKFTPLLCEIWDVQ

On to `Nc1ccc(N=Nc2ccccc2)cc1`, for which the call in assay [1], in [4], in assay [7], in [10] and in [13] was inactive. For the same compound, the activation is -11.4% (inactive) in assay [2] and -2.94% (inactive) in [3]. For the same compound, the max response in assay [5] was 4.67%; in assay [11], -10.7%. Also, the Potency result in assay [6], in assay [8], in assay [9] and in assay [12] was “inactive” each time.
Consider `O=S(=O)(O)C(F)(F)C(F)(F)C(F)(F)C(F)(F)C(F)(F)C(F)(F)C(F)(F)C(F)(F)F`, for which the result in assay [7], in assay [10] and in [13] was inactive. Moreover, the Potency entry in assay [8], in [9] and in assay [12] was “inactive” throughout. For the same compound, the max response was -11.4% and -1.61% in assay [11]; -5.97% and -3.14% in assay [14].
`CCCCCCCCCC(CC)c1ccc(S(=O)(=O)O)cc1` (stereo not given): the activation in assay [3] is 8.71% (inactive) and 0.614% (inactive). Moreover, the max response in assay [5] is -20.6% and 1.67%; in assay [11], 2.78% and -0.585%; in [14], -9.16% and 3.96%. Further, the Potency result in assay [6], in [8] and in assay [12] was “inactive” in each case. The result in assay [7] and in [13] was inactive.
Turning to `O=C(O)c1cc(Oc2ccc(C(F)(F)F)cc2Cl)ccc1[N+](=O)[O-]`, the result in assay [7] and in assay [13] was inactive. For the same compound, the figures for the max response in assay [11] and in assay [14] were 11.8% and -4.23%, respectively. Besides, in assay [12], the Potency result is “inactive”.

Values taken from PubChem BioAssay (NCATS).
